Data reported in PubChem BioAssay AID1508600 (Functional Genomics Laboratory (NCATS/FGL), 2020).
Among all 53,000 sequences or so, about 3,700 (7%) were called active.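 The calls were made as follows: active = gene knockdowns whose robust z-score for IL-1 alpha signal is at least 2 or at most -2, so actives lie on both sides; inactive = the rest.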 The sample as a whole holds a higher share of actives than the screen did.

Test: Components of the Cytosolic LPS Sensing Pathway: Gene Identification via Genome-wide siRNA Screen;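 also: robust z of the log signal after scaling to non-targeting control siRNA wells of the plate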
Settings: RAW264.7 macrophages, IL-1a HTRF, actives lie on both sides, screened at 100 nM (by protocol), cells primed 5 h with Pam3CSK4 first
Method in brief: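 RAW264.7; siRNA 100 nM final, RNAiMAX, 48h 37 degrees C; Pam3CSK4 5 h; LipidA + TransIT-TKO 24 h; IL-1a HTRF; CellTiter-Glo viability; robust z vs negative-control median.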

| Sequence | z-score |
| --- | --- |
| GGUGAAUGCAAGAUCACCUTT against Myl1 | 0.343 (inactive) |
| GCGGAUUCAGCUGAUGAUGTT against Sash1 | -1.32 (inactive) |
| GGAAUUUGAAGCUGUCACUTT against Spata2 | -0.433 (inactive) |
| GGACAGAAUACGUGAGGAGTT against Septin5 | -0.427 (inactive) |
| GGCAGUGAUGUUUCUCUCGTT against Tmem198b | 0.152 (inactive) |
| GCAGUUCACGCAGUGGAAGTT against Fam25c | 1.3 (inactive) |
| GCCUUGUGACAGCAUUAGUTT against Slc6a13 | -0.0361 (inactive) |
| GGAACGAGUUUUGAAAAAATT against Creb3l3 | 0.073 (inactive) |
| GCUCGUGGCAUGUCUCUAUTT against Doc2g | 0.379 (inactive) |
| CGGUGACGACGGAAUUCUATT against Cpne4 | -1.42 (inactive) |
| GCGGUAUGGCAUGGUACAUTT against LTO1 | -0.855 (inactive) |
| GGAACAAAGACUUCAAAGATT against Olfr323 | -0.249 (inactive) |
| GCAUUAACUGUCUUGAUCCTT against Olfr356 | 1.41 (inactive) |
| GCCCACGAGCCUCAUGGACTT against Sts | -0.805 (inactive) |
| GGACUUGAAAUUAGCAAAATT against Arhgef3 | -0.0218 (inactive) |
| GGAAGAGAGAGACAAGGAUTT against Dap | 1.38 (inactive) |
| CCAUAUUUUACCCAAAAGCTT against Prune1 | -1.04 (inactive) |
| CCCUCUCUACGAUGACUCUTT against Parm1 | -2 (active) |
| CCCAGCAUGGAUCAAGCACTT against Krt73 | 0.864 (inactive) |
| UCACCAUCUUGAAGAUUCGTT against Olfr486 | -0.792 (inactive) |
| GGCCAUUACCCAUGAGACUTT against Cd63 | 0.997 (inactive) |
| ACUGUAUGAAGAGGAAACATT against Krt87 | -2.14 (active) |

| Sequence | z-score |
| --- | --- |
| CCAUUCCAAAGGUAUUAGCTT against Olfr619 | -0.244 (inactive) |
| GGAAAGACAAAGAACUCUATT against Ssu72 | -0.535 (inactive) |
| GCAUUAUGGAAAGUUGGAGTT against Gabra4 | 0.915 (inactive) |
| GGCCUCUGAGGACAAGUUUTT against Als2cl | 0.0383 (inactive) |
| GGAUUAGAAUGUCAUGUCUTT against Ddx20 | -1.28 (inactive) |
| CCAAGUCUACCUCUAUUUUTT against Pbsn | 1.77 (inactive) |
| GGAUACGAUUGAACGGCUGTT against Rac3 | -0.566 (inactive) |
| GGAGAAGGGCCUGAAGUAUTT against Lsm5 | -1.77 (inactive) |
| GGUUAUGGUUUUGUUGACUTT against Rbms1 | -0.606 (inactive) |
| GGAGCUUUCUCAAGAUUCATT against Arid1a | 0.263 (inactive) |
| GGUGGAAGCAAUUUUAAAUTT against Trpc7 | 0.384 (inactive) |
| GAAUGCUCUGAGACUUUUATT against Cd300c2 | -2.48 (active) |
| UAUGACUCCACUCUUCUCUTT against Olfr1158 | -2 (active) |
| UUCAUUCAUAUGGACAGUUTT against Psg19 | 1.73 (inactive) |
| GGAAAACUUUCAAAGAGAUTT against Mc4r | 0.24 (inactive) |
| GGGCAUCUCAGAUUUAGCUTT against Cct3 | -0.0572 (inactive) |
| GGCAUCCUGAGAGAACUCATT against Insyn1 | -2.27 (active) |
| GCCGAUCCAUUUUUGGCUCTT against Mlxip | 0.86 (inactive) |
| GCUGCUGGAGUGCAACUAATT against Tradd | 0.391 (inactive) |
| GGAAGUGAAGACCUUCUUCTT against St3gal4 | -0.898 (inactive) |
| GCUGCUCAAACAUAAUGAATT against Osbpl2 | -0.419 (inactive) |
| GGGUUUUAUGACCUUCAAGTT against Zkscan14 | 0.655 (inactive) |

| Sequence | z-score |
| --- | --- |
| GCUGAAUACCCUUUUAGUUTT against Atp2c1 | 0.317 (inactive) |
| CCCUUAUUGCUAGACCUAGTT against Map3k11 | -1.13 (inactive) |
| GGAUUUCAUCUGGUACCUGTT against Ceacam19 | -0.0176 (inactive) |
| CGGACAAGUGUUUUUCGUUTT against Wwox | 0.315 (inactive) |
| GGUUCCUCACAAGCAUUCUTT against Olfr818 | 0.276 (inactive) |
| GGAUGAACCAAACCAAUAATT against Mgat4d | 2.24 (active) |
| GGAUGCCAGAAGAAUAUUCTT against Pnlip | 2.43 (active) |
| GGUCUGUAUGAAGACAUUATT against Pdss1 | -1.16 (inactive) |
| CCCUGCUAUCAGCAUCACATT against Hacd3 | -3.09 (active) |
| GGUAUGAAACCGUAUAAAUTT against Zfp60 | 0.00529 (inactive) |
| GGCUAGAAUGCACAUUUUATT against Tmem65 | -1.26 (inactive) |
| GCGUGAACGUAUUUGUUACTT against Pcdhgc3 | 0.203 (inactive) |
| GGAACAAGUAAAAUUCGUCTT against Tssk2 | 1.71 (inactive) |
| GCUUUUGUGACUCUGCUGATT against Raver1 | -1.41 (inactive) |
| GGAAAAACUGAAACAGUUUTT against Eif3a | 1.06 (inactive) |
| GGCCCAUCCCACAAUGAUATT against Atg9b | -0.998 (inactive) |
| GGAUGUGACAUGAAUCCUGTT against Ankle1 | -0.49 (inactive) |
| GCUGCUAGCAAAAAGAACUTT against Yaf2 | 2.24 (active) |
| CGCCAAUAUGGCCAUUGACTT against Ikzf2 | -0.304 (inactive) |
| GGAGGAUGAGGAUUUUGAUTT against Spsb3 | 2.16 (active) |
| GGAAUGGUAAUGCUAUUGGTT against Tmem39a | 0.169 (inactive) |
| GGACGAAUUUCUUACAGUATT against Mterf4 | 2.2 (active) |

| Sequence | z-score |
| --- | --- |
| GGCUUUGAGAUAUGAACAGTT against Arrdc2 | 2.53 (active) |
| CCAAAACCUCAUGCUGAAATT against Zfp758 | 0.396 (inactive) |
| GGGAACAUGUUUUACUCUUTT against Zfp521 | 1.63 (inactive) |
| GGCCAAAGCCAGAAUCUCATT against Zfp281 | 3.07 (active) |
| GGAGAAACUGGCAGACCUUTT against Washc3 | -0.388 (inactive) |
| GGAGAGAAAGAAUUUCAUCTT against Chordc1 | 0.185 (inactive) |
| GGGAAUUACAGCACACAAUTT against Treml4 | -0.21 (inactive) |
| GGUCAAAGUGUAACUUGUUTT against Rwdd4a | -0.0956 (inactive) |
| GGUGGUCCAGAAUUUUGCATT against Cotl1 | 0.386 (inactive) |
| CCACUCAUUGUUCAUGGAATT against Olfr1490 | 0.798 (inactive) |
| GCACCUUGUCAACCAUUACTT against Kctd7 | 0.842 (inactive) |
| GGUUUACUGUGAAAAAAGATT against Morc2b | 0.0774 (inactive) |
| GACAGAAAUAUAGACUCGATT against Ppp1r42 | -2.45 (active) |
| GGCUGGAGAAAAUGAUGAATT against Rwdd1 | -0.267 (inactive) |
| GGAGAGAAAAAAGUCUCUCTT against Olfr66 | 2.55 (active) |
| GCAUUUUUCGUUAGGAAAATT against Esco2 | 3.13 (active) |
| CCCUCAAGGCUGAUAAACATT against Il17b | -2.26 (active) |
| GGAUUUGAGCGAUAUGAGCTT against Tex12 | -3.29 (active) |
| UGCAUGGACUUACGAAAGATT against Tas2r115 | 0.454 (inactive) |
| CCCGGAAACAACACAUUGCTT against Tyrobp | 2.88 (active) |
